DT40 TDP1 CPT = growth inhibition of DT40 Tdp1-/-;hTDP1 cells with camptothecin (screen for TDP1 inhibitors). actives 12% (n = 420,000). chicken DT40 Tdp1-/-;hTDP1 cells + 20 nM CPT, ATP luminescence, 48 h. Potency, µM (highest dose often 46.2 µM), without a hit: at the highest dose activity change, negative = growth inhibition, most hits filed as inhibitors; note: potency is the fitted concentration of half-maximal effect; nearly all actives have a fitted effect of over 55% in size
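Chicken DT40 Tdp1-/- cells complemented with human TDP1, 400 cells/well, exposed to compounds plus 20 nM camptothecin for at least 48 h at 37 C; viability read as ATP content by CellTiter-Glo luminescence.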
VP16 counter = counter-screen for ROR gamma inhibitors: Gal4-VP16 reporter | Drosophila S2 Gal4-VP16 UAS-luciferase, luminescence, 20 h | actives 3.5% (n = 310,000) | Potency, µM (highest dose often 53.6 µM), without a hit: at the top dose activity, negative = inhibition, most hits filed as inhibitors;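 note: Gal4-VP16 expression switched on by copper sulfate through the metallothionein promoter; potency is the fitted concentration of half-maximal effect; nearly all actives have a fitted effect of over 50% in size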
IL1B secr inh = inflammasome signaling inhibition, IL-1 beta readout | THP-1 LPS/ATP IL-1B secretion, AlphaLISA, 16 h; stronger effect = lower value | activity change, % at 57.5 µM | actives 4.7% (n = 360,000) | AID 743279; in the data active = activity change below about -50%; inconclusive = mostly about -30% to -49%
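Secreted IL-1B measured by AlphaLISA bead assay after 16 h compound exposure of THP-1 cells; compounds (final up to 57.5 uM) added 1 h before LPS (250 ng/mL) and ATP (1.25 mM) stimulation; lower signal means less secretion.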
ELG1 DNA repair = inhibitors of ELG1-dependent DNA repair in HEK293T cells. HEK293T ELG1-luciferase reporter, luminescence, 16 h; DNA damage induced by 5-fluorouridine. Potency, µM (titrated, usually from 46.1 µM), for inactives: top-dose activity change, negative = inhibition, hits mostly inhibitors. actives 2.3% (n = 330,000); note: potency is the fitted concentration of half-maximal effect; nearly all actives have a fitted effect of over 55% in size
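Overnight (16 hr) co-exposure of 2,000 cells/well to 5-fluorouridine and compound at 37 °C preceded detection. Luciferase was quantified via ONE-Glo luminescence; loss of signal denotes inhibition.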
DT40 TDP1 no CPT = qHTS for Inhibitors of human tyrosyl-DNA phosphodiesterase 1 (TDP1): qHTS in cells in absence of CPT; Potency, µM (doses to about 46.2 µM), for inactives: at the highest dose activity change, negative = growth inhibition, usual class: inhibitors; AID 686978, 2013; actives 15% (n = 420,000); DT40 Tdp1-/- hTDP1 cells, no CPT, ATP luminescence, 48 h; note: potency is the fitted concentration of half-maximal effect; nearly all actives have a fitted effect of over 55% in size
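Compound effects on proliferation are scored in DT40 Tdp1-/-;hTDP1 cells in the absence of CPT. ATP levels (CellTiter-Glo luminescence) are recorded after a ≥48 hr, 37 °C incubation.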
RORg inh = blocks mouse ROR gamma transcriptional activity; Potency, µM (titrated, usually from 53.6 µM), for the others: at the top dose activity change, negative = inhibition, usual class: inhibitors; AID 2551; Drosophila S2 Gal4-RORgamma UAS-luciferase reporter, 20 h; actives 5.4% (n = 310,000); P51450; note: potency is the fitted concentration of half-maximal effect; nearly all actives have a fitted effect of over 60% in size
Target sequence (P51450 whole entry, looked up, the tested form may be a part): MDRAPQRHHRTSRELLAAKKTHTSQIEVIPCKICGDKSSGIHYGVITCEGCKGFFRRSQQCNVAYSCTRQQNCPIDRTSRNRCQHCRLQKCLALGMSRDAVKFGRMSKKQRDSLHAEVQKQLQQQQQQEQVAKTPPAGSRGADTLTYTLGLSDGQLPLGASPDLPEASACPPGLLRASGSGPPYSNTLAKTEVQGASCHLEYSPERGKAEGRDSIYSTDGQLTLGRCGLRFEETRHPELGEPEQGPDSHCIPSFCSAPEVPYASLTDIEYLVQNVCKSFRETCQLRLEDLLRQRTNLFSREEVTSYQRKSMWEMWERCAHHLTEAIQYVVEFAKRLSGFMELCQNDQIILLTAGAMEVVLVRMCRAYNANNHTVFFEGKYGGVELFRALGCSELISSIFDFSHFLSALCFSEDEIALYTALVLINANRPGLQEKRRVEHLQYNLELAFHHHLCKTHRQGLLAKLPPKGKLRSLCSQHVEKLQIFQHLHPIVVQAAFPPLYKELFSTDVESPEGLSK
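A Gal4/UAS one-hybrid system in insect cells: metallothionein-promoter Gal4–ROR gamma fusion plus Photinus luciferase reporter. Copper sulfate 700 uM final, 20 hr ambient incubation, luminescent detection after 10 min with reagent.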
Numbers without * were called inactive; i = inactive; ? = inconclusive; nt = no result given; [ ] = remark or other dose. Rows were chosen to be rich in hits. Some 21% of all compounds tested hit in one or more screens of this group. Unless noted, calls come from the whole dose curve; as a rule, active = well fitted curve in the direction sought with a large enough effect; inconclusive = small, poorly fitted or top-dose-only effect, or another doubt; inactive = no such curve, though single readings can be large; an effect the other way counts as inactive or inconclusive. % is set by controls: 0 for no effect and ±100 for the full control effect.

SMILES	DT40 TDP1 CPT	VP16 counter	IL1B secr inh	ELG1 DNA repair	DT40 TDP1 no CPT	RORg inh
CC(C(=O)NCC1CCCCC1)N1CCN(S(=O)(=O)c2cccs2)CC1 (stereo not given)	?	nt	-3.9	2.8%	?	nt
COc1ccc(CN2CCOc3ccc(C(O)c4cccnc4)cc3C2)c(F)c1 (stereo not given)	1.5%[9.04 µM]	nt	nt	nt	?	nt
CCOC(=O)C(=O)N(C)c1c(CC)nc2c(OCc3ccc(Cl)cc3)cccn12	?	nt	15.7	nt	?	nt
COc1ccccc1C(=O)C1CCCN(C(=O)c2ccccc2Cl)C1 (stereo not given)	?	2.3%	0.0	-2.2%	?	25.9%
CCC(=O)N1CCc2cc(OC)c(OC)cc2C1COc1ccc(F)cc1 (stereo not given)	-10.1%	-5.0%	?	?	?	-7.5%
Cc1ccc(Cl)cc1N1CCN(C(=O)CCn2c(=O)c3cccn3c3cccnc32)CC1	9.2µM*	nt	nt	nt	6.51µM*	nt
COc1ccc(NC(=S)NCc2ccccc2)c(OC)c1	3.0%	?	-10.9	0.3%	?	15.8µM*
COc1ccc(-c2cc(C(=O)OCC(=O)c3cccc(OC)c3)c3cccc(Cl)c3n2)cc1	-3.9%	nt	nt	nt	-18.7%	nt
Cc1ccc(Cn2c(CO)cnc2SCC(=O)Nc2ccc(C)c(Cl)c2)cc1	18.4µM*	nt	nt	nt	23.1µM*	nt
CCOc1cccc(-c2c(C(=O)N/N=C/c3ccc(C)s3)nnn2-c2nonc2N)c1	-17.2%	3.98µM*	14.8	?	-20.1%	2.51µM*
CCCOc1ccc(C(=O)Nc2nonc2-c2ccc(OCC)cc2)cc1	-3.2%	nt	nt	nt	-22.6%	nt
O=C(CSc1c2c(nc3ccc(Cl)cc13)CCCC2)NCCCN1CCOCC1	?	-0.4%	-92.9*	-3.9%	?	?
CN(CC(=O)OCC(=O)c1c(N)n(C)c(=O)n(C)c1=O)S(=O)(=O)c1ccc(Cl)cc1	-24.7%	-1.1%	-3.8	1.9%	-24.5%	?
COc1ccc(Oc2ncc3nc(-c4ccc(OC)cc4)c(=O)n(Cc4cccs4)c3n2)cc1	3.7%	-1.8%	nt	nt	-2.5%	-28.5%
CC(/C=C\c1ccccc1)=C/C(=O)O	7.8%	-3.7%	-19.2	0.0%	-18.6%	44.1%
C[C@@H]1CN([C@@H](C)CO)C(=O)c2cc(Br)cnc2O[C@@H]1CN(C)S(=O)(=O)c1ccc(F)cc1	?	nt	-7.0	nt	?	nt
O=C(Nc1nc2ccccc2[nH]1)c1cccc(F)c1	?	7.08µM*	24.4	?	16.4µM*	5.62µM*
Clc1cccc(-c2nc3nc4ccccc4nc3n2Cc2ccccc2)c1	?	-14.8%	-11.0	?	?	-8.2%
O=C(c1cccs1)N1C[C@@H](n2cc(C3CC3)nn2)[C@H](O)C[C@@H]1c1ccc(Cl)cc1	-9.1%	nt	-2.0	nt	?	nt
CCCCCC1OC1C/C=C\C/C=C\C/C=C\CCCC(=O)O (stereo not given)	nt	-3.5%	nt	nt	nt	-13.5%
COC(=O)[C@@]1(Cc2ccccc2)[C@H]2c3cc(C(=O)N(C)C)n(Cc4cc(C)n(C)n4)c3C[C@H]2CN1C(=O)c1ccccc1	nt	-8.6%	nt	nt	nt	10.6%
COc1cc(/C=N/NC(=O)c2ccc3ccccc3c2)ccc1Oc1ccc([N+](=O)[O-])cn1	?	13.5%	-28.5	16.4µM*	?	?
COc1cc2[nH]c(=O)n(CCC(=O)N3CCN(c4cccc(C)c4C)CC3)c(=O)c2cc1OC	23.1µM*	0.8%	33.6	?	?	12.1%
Cc1c(C(=S)Nc2ccccc2)cnn1-c1ccccc1	20.6µM*	-5.2%	-28.6	21.5%	-23.4%	?
Cc1ccccc1-c1noc(CCC(=O)NCc2ccco2)n1	2.0%	22.2%	11.7	-7.8%	2.9%	22.4%
SMILES	DT40 TDP1 CPT	VP16 counter	IL1B secr inh	ELG1 DNA repair	DT40 TDP1 no CPT	RORg inh
COc1ccc(NC(=O)CN(C)C(=O)/C=C/c2cn(-c3ccccc3)nc2-c2ccc(C)cc2)cc1	?	nt	-7.9	?	20.6µM*	nt
C=CC[C@@H](CC(=O)N[C@H](CO)Cc1ccccc1)C(=O)N[C@H](COC(=O)[C@@H](CC=C)Cc1ccc(F)cc1)Cc1c[nH]c2ccccc12	13µM*	nt	?	20.6µM*	18.4µM*	nt
Cc1ccc(S(=O)(=O)N2C3CCCCC3O[C@H]2CC(=O)c2cccs2)cc1 (stereo not given in full)	?	nt	-4.5	nt	?	nt
CCNc1nc(NCC)nc(N(C)N)n1	?	?	9.6	-1.8%	?	7.08µM*
O=C(CSC1=Nc2ccccc2C2CC=NN12)Nc1ccc2c(c1)OCO2 (stereo not given)	7.31µM*	3.6%	?	-13.5%	23.1µM*	-37.4%
C=C1CCC[C@]2(C)C[C@H]3OC(=O)C(CNC(C)CCCC(C)C)[C@H]3CC12 (stereo not given in full)	?	-19.2%	-98.6*	-15.7%	20.6µM*	-30.5%
Cc1nnsc1S(=O)c1ccc(Br)cc1 (stereo not given)	18.4µM*	-8.1%	-8.0	?	?	-25.8%
CCC(c1ccc(O)c(O)c1)C(CC)c1ccc(O)c(O)c1 (stereo not given)	2.91µM*	nt	-98.8*	nt	1.84µM*	nt
COc1ccccc1N1CCN(C(=O)CCn2cnc3onc(-c4ccc(F)cc4)c3c2=O)CC1	?	nt	nt	nt	20.6µM*	nt
CCn1nc(C)c(CN2CCCCC2C(=O)Nc2ccc(Oc3cccnc3)cc2)c1C (stereo not given)	9.2µM*	0.4%	i	?	16.4µM*	10.4%
CC(=O)c1ccc(NC(=O)c2ccc3snnc3c2)cc1	-6.4%	17.0%	-3.5	?	18.5%	?
